Cy5 interf NS3h – counter-screen for HCV NS3 helicase inhibitors: fluorescence interference. fluorescence interference ratio at 100 µM. hit rate 6% among 16,000. AID 720488. Cy5-dT15 DNA with NS3h; actives lie on both sides; signal over control mean, under 1 quenches;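 active = compound fluorescence over control fluorescence at most 0.8, a quencher, or at least a set upper limit, an enhancer; inactive = ratio between 0.8 and the set upper limit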
NS3h inh CB – hepatitis C NS3 helicase inhibition, primary screen. NS3h Cy5-dT15 DNA binding, fluorescence polarization. hit rate 1.6% among 16,000. inhibition, % at 100 µM;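 active = inhibition above the average over every tested compound plus 3 SD, cut at about 40% in these data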
* marks the source's active call; other numbers are inactive results. Hits are enriched below; roughly 6.8% of the tested compounds scored in any of these assays.

SMILES	Cy5 interf NS3h	NS3h inh CB
CC1=NN(C(=O)c2ccncc2)C(O)(c2cccnc2)C1 (stereo unspecified)	1.07	-2.4
CC(C)(C)CC(C)(C)NC(=O)CSc1ncc(-c2ccccc2)[nH]1	0.931	4.3
CC(SC12CC3CC(CC(C3)C1)C2)C(=O)O (stereo unspecified)	1.01	-2.3
CC(C)(C)NC(=O)c1cc2ccccc2o1	1.02	10.1
COc1ccc(-n2c(Cc3ccccc3)n[nH]c2=S)c(OC)c1	0.932	0.3
O=C(c1ccccc1F)N1CCN(c2ccc([N+](=O)[O-])cc2C(F)(F)F)CC1	0.891	-4.0
C=CCNC(=O)CN(c1cc(Cl)cc(Cl)c1)S(C)(=O)=O	1.22*	5.3
COc1ccc(CNS(=O)(=O)c2ccc(C)cc2)cc1	0.986	6.8
O=c1/c(=C/c2ccc(-c3ccccc3Cl)o2)sc2nc3ccccc3n12	1.03	6.8
NS(=O)(=O)c1ccc(NC(=O)c2ccc(Oc3ccccc3)cc2)cc1	1.21*	1.2
CCOC(=O)c1ccc(N2NC(=O)/C(=C/c3ccccc3O)C2=O)cc1	0.868	-2.4
C#Cc1cccc(N2C(=O)c3ccc(C(=O)O)cc3C2=O)c1	0.98	12.0
CS(=O)(=O)N1CCN(C(=O)c2ccc(-c3ccccc3)cc2)CC1	0.622*	0.3
COc1ccc(NC(=O)/C(C#N)=C\c2ccc(-c3ccc(Br)cc3)o2)cc1	1.05	6.8
Cc1ccccc1-c1cc2nc(C)c(Cl)c(=O)n2[nH]1	1.03	-0.9
Cc1ccc(/C=C2/SC(=O)N(c3ccccc3)C2=O)cc1	0.971	17.9
Cc1ccsc1C1Nc2ccc3ccccc3c2C2=C1C(=O)CC(C)(C)C2 (stereo unspecified)	0.969	11.9
CCc1ccc(C2(c3ccc(CC)cc3)C(=O)NCc3ccccc32)cc1	0.904	-4.0
COC(=O)c1ccc(N2C(=O)c3ccccc3C2=O)cc1	1.01	-6.0
Cc1nnc2nc(-c3cccc(Cl)c3Cl)[nH]n12	1.12	7.3
Cc1cccc(NC(=O)c2ccc(OCC(C)C)cc2)c1	1.02	4.6
CCOc1ccc(/C=C2\C(=O)NC(=O)N(c3ccc(C)cc3)C2=O)cc1Cl	0.942	41.3*
CCOC(=O)c1c(C)[nH]c(C=C2C(=O)C=Cc3ccccc32)c1O	0.425*	-8.5
O=C(c1ccc(F)c(F)c1)N1CCN(c2cc(N3CCCCC3)c(F)cc2[N+](=O)[O-])CC1	1.03	1.4
Cc1ccc(C(=O)NCCCNc2ccc([N+](=O)[O-])cc2Cl)cc1	1.05	3.7
SMILES	Cy5 interf NS3h	NS3h inh CB
COc1ccc2oc(C(Cl)(Cl)Cl)cc(=O)c2c1	0.913	1.0
NC(=O)CN(c1cccc([N+](=O)[O-])c1)S(=O)(=O)c1ccccc1	0.977	9.6
Cc1ccccc1N1C(=O)/C(=C/c2cc(C)n(-c3cccnc3)c2C)C(=O)NC1=S	0.967	10.0
O=[N+]([O-])c1cccc2c1=C1C(Cl)=CC=C1C=2	0.537*	1.2
O=C1NC(=O)N(c2cccc(Br)c2)C(=O)/C1=C/c1ccc(O)c(Cl)c1	1.03	25.1
Cc1ccc(S(=O)(=O)N(CC(C)C)CC(C)C)cc1	0.943	5.0
COC(=O)COc1ccc(C=C2C(=O)NC(=S)NC2=O)cc1OC	1.08	39.5
CC(=O)c1cccc(N2C(=O)C3C4C=CC(C4=C(C)C)C3C2=O)c1 (stereo unspecified)	1.05	-0.7
CC(C)NC(=O)c1cnn2c1NC(c1ccc(Br)cc1)CC2C(F)(F)F (stereo unspecified)	1.09	10.0
O=C(O)CCN1C(=O)/C(=C/c2cccc(OCc3ccccc3)c2)SC1=S	1.1	17.9
CCc1ccc(NC(=O)CSc2nnc(-c3ccco3)n2-c2ccccc2)cc1	0.803*	-4.5
COc1cccc(NC(=O)COc2ccc(C)cc2C)c1	0.785*	13.2
CCC(=O)NC(c1ccc(OC)c(OC)c1)c1c(OC(C)=O)ccc2ccccc12 (stereo unspecified)	0.987	-0.6
O=C1NC(=S)N/C1=C\c1ccc(Oc2ccc([N+](=O)[O-])cn2)cc1	0.982	-0.7
COc1ccc(C(=O)c2ccccc2)c(OC)c1	0.909	-6.5
COc1ccc(/C(N)=N\OC(=O)c2cccc([N+](=O)[O-])c2C)cc1OC	1.02	3.1
O=C(O)CN1C(=O)/C(=C/C=C/c2ccccc2[N+](=O)[O-])SC1=S	0.965	19.2
COc1cc(/C=C2/C(=O)NN(c3ccc(C)c(C)c3)C2=O)cc([N+](=O)[O-])c1O	0.72*	9.9
CC1=C(C#N)c2nc(N)c(C#N)c(C)c2/C1=C\c1ccc(I)o1	1.06	1.9
O=C1NN(c2ccccc2)C(=O)/C1=C/c1cccc(Cl)c1Cl	0.993	47.1*
COc1ccc(N2C(=O)c3ccccc3NC2c2c(F)c(F)c(F)c(F)c2F)cc1 (stereo unspecified)	0.951	7.0
COc1ccc(N(CC(O)CN(Cc2ccccc2)Cc2ccccc2)S(=O)(=O)c2ccc(C)cc2)cc1 (stereo unspecified)	0.958	9.9
C/C(=N/N=C\c1cccc([N+](=O)[O-])c1)C1C(=O)c2ccccc2C1=O	0.622*	8.7
CC(C)c1ccc(C2OC3(C(=O)c4ccccc4C3=O)C3C(=O)N(c4ccc(Cl)c(Cl)c4)C(=O)C23)cc1 (stereo unspecified)	1.03	7.8
COc1ccc2c(c1[N+](=O)[O-])CCC/C2=N\OC(=O)c1ccccc1SC	0.629*	3.1
SMILES	Cy5 interf NS3h	NS3h inh CB
O=[N+]([O-])c1ccc(-n2nnc3ccccc32)nc1	1.04	11.4
N/C(Cc1ccc(Cl)cc1)=N/OC(=O)c1ccc([N+](=O)[O-])cc1	0.789*	-7.9
O=C(CSc1ncc(-c2ccccc2)[nH]1)Nc1ccc(F)cc1	0.782*	-2.4
COc1cc(/C=c2\sc3nc4ccccc4n3c2=O)ccc1OS(=O)(=O)c1ccccc1[N+](=O)[O-]	1.22*	18.5
O=C1CSC2(N1)C1CC3CC(C1)CC2C3 (stereo unspecified)	1.2*	-1.3
CC1CC(Nc2ccccc2)c2ccccc2N1C(=O)c1ccc(Cl)cc1Cl (stereo unspecified)	0.621*	12.4
O=C1CCCC2=C1C(c1ccc3c(c1)OCO3)Nc1ccc3ccccc3c12 (stereo unspecified)	0.722*	21.3
COC(C)(C)CNS(=O)(=O)c1ccc(C)cc1	0.744*	8.7
CCC(=O)Nc1ccc(NC(=O)c2cccc(Cl)c2Cl)cc1	1.03	16.2
Cc1ccc2c(-c3ccc([N+](=O)[O-])cc3)cc(=O)[nH]c2c1	0.62*	1.2
CC(=O)N(/C=C1\Sc2ccccc2C1=O)c1ccc(C)cc1	1.1	7.8
CCOc1cc(/C=C2/SC(=O)NC2=O)ccc1OCc1ccc(Cl)cc1	1.05	19.9
COc1ccc(C2CC(C(F)(F)F)n3nc(C(=O)N4CCN(C(=O)c5ccccc5)CC4)c(Cl)c3N2)cc1OC (stereo unspecified)	0.998	15.6
Cc1cccc(C(=O)N2N=C(c3ccc(Cl)cc3)CC2(O)C(F)(F)F)c1 (stereo unspecified)	0.976	7.4
O=C(COc1ccc(Cl)cc1)Nc1ccc(Cl)cc1	1.05	10.7
COC(=O)c1cccc(NC(=O)c2ccc[n+]([O-])c2)c1	1.05	4.0
COc1cccc(NC(=O)c2cc(-c3ccccc3)nc3ccccc23)c1	1.01	-0.7
COc1ccc(C(=O)Nc2ccccc2)cc1NC(=O)c1ccccc1C	1.02	4.7
O=C(/C=C/c1cccc([N+](=O)[O-])c1)Nc1ccc2oc(-c3ccccc3F)nc2c1	0.775*	-4.4
Cc1cc(OCC(=O)Nc2cc([N+](=O)[O-])ccc2Cl)cc(C)c1Cl	0.542*	7.7
COc1ccc(C)cc1NC(=O)c1ccc(C)c(C)c1	0.88	12.9
CC(=O)Nc1ccc(S(=O)(=O)NC(c2ccccc2)c2ccccc2)cc1	1.12	12.4
COc1cc(-c2c(C#N)c(N)n3c(nc4ccccc43)c2C#N)ccc1OCC#N	0.896	-23.6

Assay outcomes deposited in PubChem by Milwaukee Institute for Drug Discovery.
